The panel holds about 79,000 compounds, 15% with a hit somewhere; the sample as a whole holds those more often. Values without a mark were called inactive. Active and inactive are the calls of the source. Cut-off read from the data, not from the text of the source: active = growth inhibition above about 70%; inactive = the rest.
Test: NCI Yeast Anticancer Drug Screen. Data for the rad50 strain (AID 155);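 note: 0% = growth of vehicle-only cultures of the same strain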
Details: S. cerevisiae rad50 strain growth inhibition, hits give high values
Protocol: Growth inhibition of yeast strains with defined genetic alterations is measured as a screen for potential anti-cancer activity. Selected strains with alterations in DNA damage repair or cell cycle control were exposed to compounds and growth inhibition was measured relative to vehicle treated controls. The strain used in this assay is rad50

[1] = at 5.0 µM (retest, dose inferred, filed as 0.5)
[2] = at 50.0 µM (retest, dose inferred, filed as 5.0)

Structure (SMILES)	growth inhibition [1]	growth inhibition [2]	growth inhibition (at 50.0 µM)
[O-][n+]1ccc(Br)c(/C=C/c2ccccc2)c1	0%	20%	24.1%
CC(=O)OC[C@@H](OC(C)=O)[C@H](OC(C)=O)c1cnn(-c2ccccc2)n1	-3%	-11%	-0.85%
O=c1ccn(C2OC(COC(c3ccccc3)(c3ccccc3)c3ccccc3)C(O)C2O)c(=O)[nH]1 (configuration not stated)	34%	98% (active)	90.8% (active)
CCc1cccc(CC)c1NC(=O)CS	-151%	93% (active)	98% (active)
CC(C)C(Cl)CC/C(CBr)=C(\Cl)CCl (configuration not stated)	28%	89% (active)	75% (active)
Nc1ccc2c(SCC(=O)Nc3ccccc3-c3ccccc3NC(=O)CSc3c4ccccc4nc4cc(N)ccc34)c3ccccc3nc2c1	25%	97% (active)	90% (active)
Fc1cccc(C2SCc3nc4ccccc4n32)c1F (configuration not stated)	-4%	2%	63.3%
COC(=O)C1=C(NC(=O)Nc2ccc(Cl)cc2)OC(C)(C)C1c1ccc(Cl)cc1 (configuration not stated)	87% (active)	88% (active)	96.5% (active)
COc1cccc2c1C(=O)c1c(O)c3c(c(O)c1C2=O)CC(O)(C(=O)CO)CC3OC1CC(N)C(O)C(C)O1.[Cl][Pt+2][Cl].[NH2-].[NH2-] (configuration not stated)	12%	85% (active)	74.5% (active)
O=C1C=CC(=O)N1c1ccc(Cl)cc1Br	49%	42%	93.3% (active)
CCOC(=O)/C(=C\c1ccc(Cl)cc1)C(C)=O	31%	98% (active)	93.2% (active)
CCOC(=O)C1SC(=Nc2ccc(Cl)cc2C)N=C1C (configuration not stated)	29%	98% (active)	89% (active)
[Cl][Sn]1([Cl])[CH2]CC[CH2][Sn]([Cl])([Cl])[CH2]CC[CH2][Sn]([Cl])([Cl])[CH2]CC[CH2][Sn]([Cl])([Cl])[CH2]CC[CH2]1	-20%	57%	54.3%
Cc1cc(O)c(C=NC(=S)C(N)=S)c(=O)o1	29%	43%	-27.7%

Reference: PubChem BioAssay (NCI)
